From PubChem
SK-BR-3 tox 24h = SK-BR-3 proliferation inhibitors. 41,000 compounds, 0.47% hits. viability, % at 10 µM. SK-BR-3 viability, CellTiter-Glo ATP luminescence, 24 h; active compounds read low;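 active = viability at or below the median of all test compounds minus 3 SD, in both replicates if run twice, cut at about 45% in these data; inconclusive = duplicate replicates that disagree with each other; inactive = viability above that cutoff in every replicate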;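 also: 100% = median untreated cell wells and 0% = median positive control drug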
Jurkat viability = reduces viability or proliferation of Jurkat cells | AID 463 | 56,000 compounds, 1.2% hits | inhibition, % at 4 µM | Jurkat E6.1 viability, ATP luminescence, 48 h;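 active = inhibition above the mean inhibition of all tested compounds plus 3 SD, cut at about 28% in these data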
Cdc25B block = human M-phase inducer phosphatase 2 inhibition. P30305. recombinant Cdc25B, OMFP fluorescence Ex485/Em525. inhibition, %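 (compounds tested at 10 µM final in the well)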. 65,000 compounds, 0.1% hits. AID 368; in the data active = inhibition above about 50%
Target sequence (P30305 whole entry, looked up): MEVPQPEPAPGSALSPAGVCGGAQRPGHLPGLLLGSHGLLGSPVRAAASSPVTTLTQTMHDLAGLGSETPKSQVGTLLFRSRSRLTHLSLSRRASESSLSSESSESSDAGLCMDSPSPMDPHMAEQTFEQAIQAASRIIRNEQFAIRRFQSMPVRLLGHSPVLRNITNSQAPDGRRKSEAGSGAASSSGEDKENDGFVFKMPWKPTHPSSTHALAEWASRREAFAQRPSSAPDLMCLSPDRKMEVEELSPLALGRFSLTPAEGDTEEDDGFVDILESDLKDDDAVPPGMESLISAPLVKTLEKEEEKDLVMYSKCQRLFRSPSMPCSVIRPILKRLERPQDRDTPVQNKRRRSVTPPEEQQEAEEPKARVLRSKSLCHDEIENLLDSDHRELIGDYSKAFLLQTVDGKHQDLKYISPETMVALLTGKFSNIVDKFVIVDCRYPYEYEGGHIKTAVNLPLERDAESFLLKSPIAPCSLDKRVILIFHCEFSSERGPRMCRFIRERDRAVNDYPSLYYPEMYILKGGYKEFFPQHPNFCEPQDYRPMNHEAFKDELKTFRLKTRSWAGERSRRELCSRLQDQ
mHtt clearance = compounds clearing mutant huntingtin protein | HeLa Exon1htt(103Q)mCFP, aggregate imaging; zero = plate's median compound well | inhibition, % at 1.5 µM | 47,000 compounds, 0.42% hits;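 active = inhibition of aggregate fluorescence above about 70%, also judged a hit by eye on the cell image, limit read from the data, passing the limit was not always enough; inconclusive = no rule stated for this call; inactive = not judged a hit on image review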;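 also: cells exposed to compound for three days before fixation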
MKP-1 inh = inhibitors of human MKP-1 phosphatase | P28562 | recombinant MKP-1, OMFP hydrolysis fluorescence | inhibition, %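 (compounds tested at a single concentration somewhere between 10 and 100 µM)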 | 65,000 compounds, 0.15% hits | AID 374;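 active = inhibition above about 50%, limit read from the data; inconclusive = inhibition over screen mean plus 3 SD, below that limit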;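 also: 0% = DMSO max control wells and 100% = wells with enzyme stopped by NaOH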
Starred values were filed as active, the others as inactive; i = inactive; ? = inconclusive; . = no result given. Sampled rows, rich in hits. Any-hit rate of the full collection: about 1.6%.

SMILES	SK-BR-3 tox 24h	Jurkat viability	Cdc25B block	mHtt clearance	MKP-1 inh
O=C(c1ccco1)N(Cc1cc2ccccc2[nH]c1=O)C1CCCCC1	117	-2	13	63	1
CCOc1ccc(Nc2cc(C)nc(-n3nc(C)cc3C)n2)cc1	86	99*	6	.	-5
CCN(C)c1ccc(/C=N\n2nnnc2N)cc1	139	82*	-8	-15	-11
Cc1ccc(CNC(=O)C2CCC(=O)N2CCc2ccccc2)cc1 (stereo not drawn)	.	.	.	-11	.
O=S1(=O)C=C(Sc2nnc(-c3ccccc3)o2)c2ccccc21	1.4*	101*	-5	.	1
O=C(NCc1nc2ccccc2[nH]1)c1ccco1	89	8	-1	.	9
CCn1nnc(-c2ccccc2NC(=O)c2cccc(-n3cnnn3)c2)n1	42*	-5	-3	15	14
COc1ccc(CCNC(=O)CSc2nc(N)c(C#N)c(-c3cccs3)c2C#N)cc1OC	59	6	-9	72*	22
O=C(c1ccc(Cl)cc1)N1CCN(c2nc(N3CCCCC3)nc(N3CCCCC3)n2)CC1	117	.	5	.	-1
CCCCn1c(CN2CCN(c3cccc(Cl)c3)CC2)nc2c1c(=O)[nH]c(=O)n2C	.	80*	-3	i	35
COc1ccccc1N1CCN(Cc2cc(Br)c(O)c3ncccc23)CC1	.	61*	-8	.	12
CCCSC1=C(C#N)C(c2ccc(OC)cc2)C2=C(CC(C)(C)CC2=O)N1 (stereo not drawn)	81	.	8	.	-26
Cc1cccc(N2CCN(C(=O)CCn3c(=O)[nH]c4ccccc4c3=O)CC2)c1C	.	-4	-25	-76	19
Cc1ccc(Oc2ccccc2)c(NC=O)c1	36*	.	-16	.	3
Cc1nc2c(sc3nc4c(cc32)COC(C)(C)C4)c(=O)n1CC(=O)NCc1ccco1	123	.	1	.	30
c1csc(CCNc2ncnc3sc4c(c23)CCC4)c1	.	40*	-16	.	6
Cc1ccc2[nH]c(-c3ccccc3)cc(=O)c2c1	.	98*	-5	i	3
Cc1csc(NC(=O)CSc2nnc(-c3ccoc3C)n2Cc2ccco2)n1	78	1	-3	48	22
Cc1cc(NC(=O)CSc2nc(-c3ccco3)cc(C(F)(F)F)n2)no1	107	59*	2	i	29
CCc1nnc(NC(=O)CSc2nnc(-c3ccc(O)cc3)n2-c2ccccc2)s1	.	5	-10	.	8
Cc1nnc(Sc2nc(Sc3nnc(C)s3)nc(N3CCN(C)CC3)n2)s1	100	101*	3	.	-11
c1cn(CCCNc2ncnc3sc4c(c23)CCC4)cn1	.	4	-9	.	1
COc1ccc(S(=O)(=O)NCC(=O)N(CC(=O)NCC2CCCO2)c2c(C)cccc2C)cc1 (stereo not drawn)	102	-10	0	1	14
CC1CCN(c2ccc(C(=O)O)cc2N)CC1	43*	0	42	.	13
CC1CCN(C(=O)CSc2nnc(-c3cc4ccccc4cc3O)n2Cc2ccco2)CC1	92	0	2	.	12
SMILES	SK-BR-3 tox 24h	Jurkat viability	Cdc25B block	mHtt clearance	MKP-1 inh
O=C(Nc1ccccc1)N1CCC(c2nc(-c3ccc(S(=O)(=O)N4CCOCC4)cc3)no2)CC1	81	33*	18	.	-5
C1CCC(c2nn3c(-c4n[nH]c5c4CCC5)nnc3s2)CC1	84	6	-1	8	0
O=C(Cn1ncc2c1-c1ccccc1OC2)N1CCN(Cc2ccc3c(c2)OCO3)CC1	.	11	-11	.	17
Cc1ccc(C(=O)CCNc2ccc(F)c(Cl)c2)o1	118	83*	4	.	-5
Cn1cccc1Cc1nnc(SCC(=O)Nc2ccc(F)cc2)n1CCc1ccccc1	.	-6	-12	.	14
c1ccc(CCc2nn3c(Cc4ccccc4)nnc3s2)cc1	87	-7	-11	-74	3
Cc1ccc(-c2ccc(/C=N/c3ncn[nH]3)o2)cc1Cl	35*	.	-15	-18	-8
CCOc1ccc(S(=O)(=O)n2cnc3cc(C)c(C)cc32)cc1	117	63*	-10	-7	-16
COc1ccc(-c2nc3c(c(=O)n(C)c(=O)n3C)n2CC2CC(c3ccccc3)=NO2)cc1OC (stereo not drawn)	75	0	3	-62	26
CCOC(=O)C1CCN(C(=O)Nc2ccc(Cl)cc2Cl)CC1	91	2	2	.	1
Cc1noc(C)c1CSc1nc2ccccc2c(=O)n1-c1ccccc1	.	89*	-5	-41	-16
COc1ccccc1N1CCN(c2nc(C)nc3c2oc2ccccc23)CC1	94	77*	-1	.	27
COc1cc(N2C(=O)NC3CC2(C)Oc2ccc(Br)cc23)cc(OC)c1OC (stereo not drawn)	.	-4	4	.	-2
Cc1ccc(Nc2nc(C(=O)NCc3ccco3)cs2)cc1	71	10	-20	.	21
Cc1ccc(OCCN2CCN(C(=O)CCC(=O)Nc3nnc(C)s3)CC2)cc1	107	13	-7	9	1
CCOc1ccccc1C(=O)N1CCN(c2cccc(Cl)c2)CC1	95	98*	-21	.	-1
COC(=O)C1=C(N)Oc2cc(C)n(CC3CCCO3)c(=O)c2C1c1ccc(Cl)cc1 (stereo not drawn)	85	0	-7	-41	-10
Cc1cc(C)n(-c2ccc(C(=O)Nc3ccc(S(=O)(=O)NCc4ccco4)cc3)cc2)n1	.	65*	-5	8	7
CCCNc1nc2c(c(=O)n(C)c(=O)n2C)n1CCC(C)C	93	33*	-1	-51	-21
CN1CCN(C(=O)C(C(=O)c2ccc(F)cc2)n2ccccc2=O)CC1 (stereo not drawn)	.	.	.	-20	.
CC1(C)Cc2c(sc3nc(SCC#N)n(C4CCCCC4)c(=O)c23)CO1	83	.	-19	.	-19
Cc1sc2ncnc(Sc3nnnn3-c3ccccc3)c2c1C	.	1	7	-19	-22
CC(NS(=O)(=O)c1ccc(Cl)cc1)C(c1cccs1)N1CCN(C)CC1 (stereo not drawn)	.	.	-4	77*	4
O=C1CC(N2CCN(CCc3ccccn3)CC2)C(=O)N1c1ccc(Cl)cc1 (stereo not drawn)	.	-2	59*	.	12
COC(=O)/C=C/S(=O)(=O)c1ccc(NC(C)=O)cc1	2.1*	71*	-2	-18	7
SMILES	SK-BR-3 tox 24h	Jurkat viability	Cdc25B block	mHtt clearance	MKP-1 inh
Cc1nc(SCC(=O)N2CCN(c3ccccc3)CC2)c2c(=O)n(C)c(=O)n(C)c2n1	.	5	-7	.	14
COc1ccc(CCNc2c(C)c(C)nc3ncnn23)cc1	87	92*	3	24	-2
Cn1c(=O)[nH]c(=O)c2c1nc(CN1CCN(c3cccc(Cl)c3)CC1)n2CCCc1ccccc1	.	-10	-1	.	40
Cc1nc(NCCCn2ccnc2)c2ccccc2n1	.	8	-4	.	7
Cc1nc2c(C)cccn2c1/C(O)=C1\C(=O)C(=O)N(CCN(C)C)C1c1ccncc1 (stereo not drawn)	93	3	56*	-106	-10
Cc1ccc(-c2nnc3c4ccccc4c(C)nn23)cc1NC(=O)c1ccco1	93	-1	12	11	-8
CCn1cc(C(=O)O)c(=O)c2cnc(N3CCN(C(=O)Nc4cccc5ccccc45)CC3)nc21	95	-4	0	.	-13
